# Compound activity as filed in PubChem.
# Hits are enriched below; roughly 3.5% of the tested compounds scored in any of these assays.
# BoNT-A LC inh2: BoNT/A light chain protease inhibitors, primary screen, biochemical, flow cytometry, MLPCN library. multiplex microsphere protease substrate cleavage. inhibition, % at 10 µM. AID 588499, 2011. 360,000 tested, 0.17% active. Botulinum neurotoxin type A light chain protease (Clostridium botulinum A str. ATCC 3502); in the data active = inhibition above about 30%; inconclusive = no clear call, values can overlap the other calls; note: plate controls were buffer without enzyme for full effect and enzyme alone for no effect
# Bead autofluor: compound fluorescence in toxin protease inhibitor counterscreen; compound autofluorescence counterscreen, microsphere flow cytometry; hits give high values; fluorescence intensity (test concentration not listed); 360,000 tested, 3.1% active; in the data active = fluorescence intensity above about 16000; inconclusive = no clear call, values can overlap the other calls
# BoNT F protease: BoNT/F light chain protease inhibitors, primary screen, biochemical, flow cytometry, MLPCN library. Botulinum neurotoxin type F light chain protease (Clostridium botulinum). Multiplex microsphere protease cleavage assay. inhibition, % at 10 µM. 360,000 tested, 0.22% active. AID 588497, 2011; in the data active = inhibition above about 35%, passing the limit was not always enough; inconclusive = no clear call, values can overlap the other calls; note: plate controls were buffer without enzyme for full effect and enzyme alone for no effect
# Anthrax LF inh2: Bacillus anthracis LF protease inhibitors, primary screen, biochemical, multiplex microsphere, MLPCN library; Lethal factor (Bacillus anthracis), P15917; 360,000 tested, 0.12% active; multiplex microsphere protease cleavage assay; inhibition, % at 10 µM; AID 588501, 2011; in the data active = inhibition above about 30%; inconclusive = no clear call, values can overlap the other calls; note: plate controls were buffer without enzyme for full effect and enzyme alone for no effect
# Target sequence (P15917 whole entry, looked up): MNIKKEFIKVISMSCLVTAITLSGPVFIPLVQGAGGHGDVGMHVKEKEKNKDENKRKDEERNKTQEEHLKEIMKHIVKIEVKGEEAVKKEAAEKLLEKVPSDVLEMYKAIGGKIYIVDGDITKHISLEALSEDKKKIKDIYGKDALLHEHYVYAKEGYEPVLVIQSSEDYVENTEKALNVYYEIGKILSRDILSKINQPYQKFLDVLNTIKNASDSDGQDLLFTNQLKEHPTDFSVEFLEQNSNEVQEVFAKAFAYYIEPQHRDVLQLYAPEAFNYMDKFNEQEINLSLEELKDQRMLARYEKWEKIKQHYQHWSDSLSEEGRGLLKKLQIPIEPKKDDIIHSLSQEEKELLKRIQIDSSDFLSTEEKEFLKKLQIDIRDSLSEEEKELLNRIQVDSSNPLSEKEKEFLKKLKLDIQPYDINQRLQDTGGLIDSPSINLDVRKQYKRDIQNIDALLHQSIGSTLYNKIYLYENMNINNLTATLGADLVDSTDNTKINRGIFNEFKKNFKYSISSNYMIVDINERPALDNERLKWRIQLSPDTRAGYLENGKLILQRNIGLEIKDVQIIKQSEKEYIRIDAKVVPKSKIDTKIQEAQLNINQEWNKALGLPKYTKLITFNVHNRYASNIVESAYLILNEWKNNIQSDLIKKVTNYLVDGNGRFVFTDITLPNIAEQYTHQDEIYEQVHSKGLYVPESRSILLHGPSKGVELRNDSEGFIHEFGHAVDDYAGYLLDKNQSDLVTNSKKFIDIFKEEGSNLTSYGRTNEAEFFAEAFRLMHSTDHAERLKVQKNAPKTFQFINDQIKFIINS
# BoNTA LC inh 2: BoNT/A light chain protease inhibitors, confirmation, biochemical, flow cytometry, cherry pick 2. inhibition, % at 10 µM. 150 tested, 10% active. shares compounds with BoNT-A LC inh2. AID 602325, 2012. multiplex microsphere protease cleavage assay; in the data active = inhibition above about 24%
# LF protease CP2: Bacillus anthracis LF protease inhibitors, confirmation, biochemical, multiplex microsphere | multiplex microsphere protease cleavage assay | inhibition, % at 10 µM | shares compounds with BoNT-A LC inh2 | 150 tested, 7% active | AID 602327, 2012
# BoNT-F LC CP2: BoNT/F light chain protease inhibitors, confirmation, biochemical, flow cytometry, cherry pick 2 | shares compounds with BoNT-A LC inh2 | multiplex microsphere protease cleavage assay | inhibition, % at 10 µM | 150 tested, 7% active | AID 602336, 2012
# Numbers without * were called inactive; ? = inconclusive; . = no result given. Cut-off read from the data, not from the text of the source, unless noted: active = inhibition above about 25%; inactive = the rest.
SMILES,BoNT-A LC inh2,Bead autofluor,BoNT F protease,Anthrax LF inh2,BoNTA LC inh 2,LF protease CP2,BoNT-F LC CP2
CC1(c2ccccc2)NC(=O)N(CC(=O)Nc2ccc(C(N)=O)cc2)C1=O (stereo not drawn),2,5946,2,1,.,.,.
Cc1cc2ccccc2n1CCNC(=O)c1ccc(Br)o1,66*,1384,-145,-117,21,22,-3
Cc1ccccc1-c1cc2c(c3c1ccn3C)C1CCC2C1 (stereo not drawn),6,5502,-13,9,4,1,-4
COc1ccc(C(CNC(=O)C(CCSC)NC(=O)c2ccccc2Cl)N2CCCC2)cc1 (stereo not drawn),-15,15232,43*,7,-5,1,14
Cc1cc2ccccc2n1CCNC(=O)C(C)(C)C,96*,2350,-16,12,11,10,11
CC(C)(C)C(=O)NC1(C(F)(F)F)NC(=O)N(c2ccccc2F)C1=O (stereo not drawn),-1,6509,1,-8,.,.,.
O=C(NC1CCCCC1)c1cccc2c1C(=O)c1ccc(N3CCC(Cc4ccccc4)CC3)cc1S2(=O)=O,26,5311,14,34*,8,8,12
Fc1ccc(-c2nc3ccc(Br)cn3c2Cc2ccsc2)cc1,32*,6185,-3,25,14,11,0
CCOc1cc(CNCCc2ccc(S(N)(=O)=O)cc2)cc(Cl)c1OCc1ccccc1,-2,11121,-28,-7,.,.,.
CCOC(=O)C(=CNc1ccccc1C)C(=O)OCC,-1,5509,1,-4,.,.,.
CCOC(=O)Sc1nc2ncncc2[nH]1,-1,2934,-1,-7,.,.,.
CCOC(=O)c1c(-c2cc(OC)c(OC)c(OC)c2)csc1NC(=O)c1ccccc1,0,3874,0,-4,.,.,.
COC(=O)c1ccccc1NC(=O)CSc1nnc(-c2cccnc2)n1C,0,3253,?,2,.,.,.
COc1ccc(-c2cc3c(c4c2ccn4C)C2CCC3C2)cc1F (stereo not drawn),17,3355,-6,17,4,-2,-14
Cn1ccc2c(-c3ccc(C(F)(F)F)cc3)cc3c(c21)C1CCC3C1 (stereo not drawn),2,5818,2,-12,2,-2,-6
Cc1ccc2c(c1)CCCN2C(=O)c1cc(C)c(C)s1,-1,4486,4,-4,.,.,.
Cc1cccc(CCNC(=O)C2CCC(=O)N(Cc3ccccc3F)C2)n1 (stereo not drawn),0,6124,-1,-2,.,.,.
Cc1cc2ccccc2n1CCNC(=O)Cc1cccc2ccccc12,55*,1162,-116,-124,12,10,-5
CCC(=O)NCCn1c(C)cc2ccccc21,26,5062,20,33*,34*,2,28*
Cc1[nH]c2ccccc2c1C(=O)COC(=O)c1ccccc1O,-1,3305,-2,0,5,4,16
COc1ccc(C#Cc2ccc(C3=CC(=O)CC(C)(C)C3=O)cc2)cc1,29,3071,13,30*,16,11,16
O=C(COc1ccccc1)NS(=O)(=O)c1ccccc1,1,5158,2,-2,.,.,.
C=CCc1c(C)nc2cc(-c3ccc(C)cc3)[nH]n2c1=O,-4,3332,?,3,.,.,.
Cc1cc2cc(CNS(=O)(=O)c3ccccc3)ccc2n1C,83*,1735,-103,-64,23,14,-26
O=C(CN1C(=O)NC2(CCCCCC2)C1=O)N1CCN(c2ccccc2)CC1,1,8818,6,9,.,.,.
COc1ccc(CC(=O)Nc2ccncc2Cl)cc1,0,5511,6,-2,.,.,.
Cc1cc2ccccc2n1CCNC(=O)COc1ccccc1,84*,1122,-88,-63,77*,50*,-14
COc1ccc(-c2nc3c(Cl)cc(C(F)(F)F)cn3c2Cc2ccsc2)cc1OC,3,5804,-1,-5,15,-2,13
